From PubChem BioAssay (NCATS)
Where “and” joins values, the source holds several entries; their conditions need not be identical. Equal entries are not always repeated. Inconclusive results are not listed. Calls of active or inactive are those of the source. Calls follow the shape of the dose curve; as a rule, active = well fitted inhibition curve with a large enough effect; inconclusive = small, poorly fitted or top-dose-only effect; inactive = flat fitted curve, though single readings scatter.

Key:
[1] = qHTS for identification of novel therapeutic agents for treatment of microphthalmiaassociated transcription factor (MiT) renal cell carcinoma (RCC) (AID 1963991); conditions: CellTiter-Glo, 48 h, stronger effect = lower value
Outline: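 Viability of three TFE3-fusion renal carcinoma lines measured by CellTiter-Glo after 48 h treatment with each of 1912 compounds at 11 concentrations. Responses scaled between DMSO (100%) and empty wells (0%) before curve fitting.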

[2] = qHTS profiling for inhibitors of Plasmodium falciparum proliferation (AID 504749);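 also: 0% = DMSO vehicle and full inhibition = artemisinin control; nearly all actives have a fitted effect of over 60% in size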; conditions: P. falciparum in erythrocytes, SYBR Green DNA, 72 h
Outline: (§1)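 Readout was DNA-dye fluorescence from lysed cultures, ex 485/em 535 nm. Parasitized red cells had grown 72 h with compound; data scaled between 0.29 uM artemisinin and DMSO wells and corrected using vehicle-only plates.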

[3] = test system: 3D7; assay: as above; conditions: P. falciparum in erythrocytes, SYBR Green DNA, 72 h; series mostly up to 28.7 µM
Outline: as §1

[4] = TFE3-RCC UOK109 viability, measured here: UOK109 Z-AUC
[5] = TFE3-RCC viability, measured here: UOK124 Z-AUC
[6] = TFE3-RCC viability, measured here: UOK145 Z-AUC
[7] = at 28.7 µM (top of the series), parasite line A
[8] = at 28.7 µM (top of the series), parasite line B
[9] = at 12.8 µM (top of the series), parasite line A
[10] = at 12.8 µM (top of the series), parasite line B

Cn1c(=O)c2c(ncn2CC(O)CO)n(C)c1=O (stereo not drawn)
z-score [1, 4]: 0.0441
z-score [1, 5]: 0.351
z-score [1, 6]: 0.429

Cc1onc(-c2ccccc2Cl)c1C(=O)N[C@@H]1C(=O)N2[C@@H]1SC(C)(C)[C@@H]2C(=O)O
z-score [1, 4]: 1.22
z-score [1, 5]: 0.834
z-score [1, 6]: 1.69

NS(=O)(=O)c1cc2c(cc1Cl)NC(C(Cl)Cl)NS2(=O)=O (stereo not drawn)
z-score [1, 4]: 0.286
z-score [1, 5]: 0.327
z-score [1, 6]: 0.519

CC(C)OC(=O)OCOP(=O)(CO[C@H](C)Cn1cnc2c(N)ncnc21)OCOC(=O)OC(C)C
z-score [1, 4]: 0.412
z-score [1, 5]: 0.776
z-score [1, 6]: 0.601

N[C@@H](C(=O)N[C@@H]1C(=O)N2C(C(=O)O)=C(Cl)CS[C@H]12)c1ccccc1
z-score [1, 4]: 1.18
z-score [1, 5]: 0.137
z-score [1, 6]: 0.843
activity, negative = inhibition [2, 7]: 10% (inactive)
activity, negative = inhibition [2, 8]: -2.02% (inactive)
Potency [3]: inactive

COc1cc(NS(=O)(=O)c2ccc(N)cc2)nc(OC)n1
activity, negative = inhibition [2, 9]: 5.18% (inactive)
activity, negative = inhibition [2, 10]: -3.51% (inactive)
Potency [3]: inactive

CN(C)CCc1c[nH]c2ccc(C[C@H]3COC(=O)N3)cc12
z-score [1, 4]: 0.402
z-score [1, 5]: -0.14
z-score [1, 6]: 0.58

NC(=O)N1c2ccccc2CC(=O)c2ccccc21
z-score [1, 4]: 0.211
z-score [1, 5]: 0.361
z-score [1, 6]: -0.025
activity, negative = inhibition [2, 7]: -5.05% (inactive)
activity, negative = inhibition [2, 8]: -8.83% (inactive)
Potency [3]: inactive

CN1CCN(c2c(F)cc3c(=O)c(C(=O)O)cn(CCF)c3c2F)CC1
z-score [1, 4]: 1.29
z-score [1, 5]: -0.24
z-score [1, 6]: 0.785
activity, negative = inhibition [2, 7]: 1.69% (inactive)
activity, negative = inhibition [2, 8]: 7.79% (inactive)
Potency [3]: inactive

CN1CCCC(n2nc(Cc3ccc(Cl)cc3)c3ccccc3c2=O)CC1 (stereo not drawn)
activity, negative = inhibition [2, 7]: -9.96% (inactive)
activity, negative = inhibition [2, 8]: -11.1% (inactive)
Potency [3]: inactive

CCn1cc(C(=O)O)c(=O)c2cc(F)c(N3CCNCC3)nc21
z-score [1, 4]: 0.63
z-score [1, 5]: -0.25
z-score [1, 6]: 0.63
activity, negative = inhibition [2, 9]: -33.7% (inactive)
activity, negative = inhibition [2, 10]: -38.9% (inactive)
Potency [3]: inactive

CNNCc1ccc(C(=O)NC(C)C)cc1
activity, negative = inhibition [2, 7]: 0.0651% (inactive)
activity, negative = inhibition [2, 8]: -2.63% (inactive)
Potency [3]: inactive

CC(C)NCC(O)c1ccc(NS(C)(=O)=O)cc1 (stereo not drawn)
activity, negative = inhibition [2, 7]: -2.6% (inactive) and 1.55% (inactive)
activity, negative = inhibition [2, 8]: 9.61% (inactive) and 12.6% (inactive)
Potency [3]: inactive

CNS(=O)(=O)Cc1ccc2[nH]cc(CCN(C)C)c2c1
z-score [1, 4]: 0.748
z-score [1, 5]: 0.938
z-score [1, 6]: 0.747
activity, negative = inhibition [2, 7]: -10.9% (inactive)
activity, negative = inhibition [2, 8]: -3.89% (inactive)
Potency [3]: inactive

CCN(C)C(=O)Oc1cccc([C@H](C)N(C)C)c1
z-score [1, 4]: 0.893
z-score [1, 5]: 0.446
z-score [1, 6]: 1.29
activity, negative = inhibition [2, 7]: 3.53% (inactive)
activity, negative = inhibition [2, 8]: 1.69% (inactive)
Potency [3]: inactive
